Measured values from article PMC7862700, “An all-to-all approach to the identification of sequence-specific readers for epigenetic DNA modifications on cytosine”.

Legend:
Test in all cases: DAPPL (digital affinity profiling via proximity ligation, sequencing); 10 mM Tris-HCl pH 7.5, 50 mM NaCl, 1 mM DTT, 4% glycerol, room temperature, 30 min; GST-TFs on glutathione beads, 16-mer random dsDNA library, 0.1% formaldehyde crosslink after washing; high values mean tight binding
Settings in all cases: protein: recombinant; tags: N-terminal GST; dsDNA, one strand shown
[1] = molecular target: T1, FLI1 (Homo sapiens, UniProt Q01543 1-452)
T1 sequence: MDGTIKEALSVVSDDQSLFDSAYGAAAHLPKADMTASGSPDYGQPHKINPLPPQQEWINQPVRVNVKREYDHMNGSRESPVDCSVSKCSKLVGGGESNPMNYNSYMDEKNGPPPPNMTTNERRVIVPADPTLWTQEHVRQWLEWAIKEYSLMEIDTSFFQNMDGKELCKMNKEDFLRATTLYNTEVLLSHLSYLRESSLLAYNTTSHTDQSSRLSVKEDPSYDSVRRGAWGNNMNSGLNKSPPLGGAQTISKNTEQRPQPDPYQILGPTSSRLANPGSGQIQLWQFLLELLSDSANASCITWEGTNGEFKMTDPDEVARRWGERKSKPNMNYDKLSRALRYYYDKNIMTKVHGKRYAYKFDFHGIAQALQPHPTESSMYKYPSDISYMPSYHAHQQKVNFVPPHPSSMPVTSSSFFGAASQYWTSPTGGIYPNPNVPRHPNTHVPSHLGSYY
Summary of the method: (§1)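 Sequencing on an Illumina NextSeq500 followed washing, crosslinking with 0.1% formaldehyde, proximity ligation (BsaI/T4 ligase, 1 h, 37 °C) and PCR amplification of pools that had been incubated for 30 min at room temperature with 200 nmole of a random double-stranded 16-mer DNA library in Tris/NaCl/DTT/glycerol buffer. Each pool held DNA-barcoded human transcription factors, expressed in yeast as GST fusions and captured on glutathione beads, plus a tag-only sample. Binding signal is a hexamer's read frequency for a factor divided by its frequency in the tag-only sample.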

[2] = molecular target: T2, ELK1 (Homo sapiens, UniProt P19419 1-428)
T2 sequence: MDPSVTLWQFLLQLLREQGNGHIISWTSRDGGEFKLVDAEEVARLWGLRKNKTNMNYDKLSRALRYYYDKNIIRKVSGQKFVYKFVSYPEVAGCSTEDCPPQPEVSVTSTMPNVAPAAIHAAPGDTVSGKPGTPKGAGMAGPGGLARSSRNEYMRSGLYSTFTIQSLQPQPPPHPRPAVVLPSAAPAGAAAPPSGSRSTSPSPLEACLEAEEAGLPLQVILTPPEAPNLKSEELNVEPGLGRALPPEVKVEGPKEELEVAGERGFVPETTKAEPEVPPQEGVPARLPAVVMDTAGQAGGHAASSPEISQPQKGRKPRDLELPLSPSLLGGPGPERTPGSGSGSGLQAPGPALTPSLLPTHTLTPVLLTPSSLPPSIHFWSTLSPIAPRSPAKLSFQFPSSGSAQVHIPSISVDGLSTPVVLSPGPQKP
Summary of the method: as §1

[3] = molecular target: T3, GABPA (Homo sapiens, UniProt Q06546 1-454)
T3 sequence: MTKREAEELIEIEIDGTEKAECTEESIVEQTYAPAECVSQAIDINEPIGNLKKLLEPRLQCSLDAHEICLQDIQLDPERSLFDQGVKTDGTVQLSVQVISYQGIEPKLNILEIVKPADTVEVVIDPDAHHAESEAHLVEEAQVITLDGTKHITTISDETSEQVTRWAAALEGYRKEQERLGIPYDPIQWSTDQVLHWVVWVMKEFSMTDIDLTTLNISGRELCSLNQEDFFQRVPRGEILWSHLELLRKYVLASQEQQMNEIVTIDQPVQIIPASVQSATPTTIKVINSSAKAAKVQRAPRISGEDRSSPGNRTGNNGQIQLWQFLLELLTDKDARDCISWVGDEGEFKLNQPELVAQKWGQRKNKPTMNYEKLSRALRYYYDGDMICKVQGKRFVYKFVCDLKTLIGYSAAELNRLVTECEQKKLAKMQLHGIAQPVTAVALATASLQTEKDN
Summary of the method: as §1

[4] = molecular target: T4, ERG (Homo sapiens, UniProt P11308 1-479)
T4 sequence: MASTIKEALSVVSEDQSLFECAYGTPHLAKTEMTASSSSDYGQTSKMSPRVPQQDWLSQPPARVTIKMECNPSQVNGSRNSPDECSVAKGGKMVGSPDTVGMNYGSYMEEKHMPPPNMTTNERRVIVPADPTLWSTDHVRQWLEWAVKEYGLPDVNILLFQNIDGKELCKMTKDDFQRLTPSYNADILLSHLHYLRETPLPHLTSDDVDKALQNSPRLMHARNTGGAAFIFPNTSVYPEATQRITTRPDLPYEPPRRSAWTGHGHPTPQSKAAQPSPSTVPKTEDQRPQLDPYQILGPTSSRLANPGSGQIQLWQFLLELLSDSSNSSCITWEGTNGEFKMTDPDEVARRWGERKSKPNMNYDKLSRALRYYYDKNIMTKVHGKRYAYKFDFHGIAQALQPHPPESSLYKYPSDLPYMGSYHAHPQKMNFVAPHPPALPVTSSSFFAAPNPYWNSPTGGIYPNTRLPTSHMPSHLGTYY
Summary of the method: as §1

[5] = molecular target: ELF1 (Homo sapiens, UniProt P32519 1-619)
Sequence of ELF1 (P32519 whole entry): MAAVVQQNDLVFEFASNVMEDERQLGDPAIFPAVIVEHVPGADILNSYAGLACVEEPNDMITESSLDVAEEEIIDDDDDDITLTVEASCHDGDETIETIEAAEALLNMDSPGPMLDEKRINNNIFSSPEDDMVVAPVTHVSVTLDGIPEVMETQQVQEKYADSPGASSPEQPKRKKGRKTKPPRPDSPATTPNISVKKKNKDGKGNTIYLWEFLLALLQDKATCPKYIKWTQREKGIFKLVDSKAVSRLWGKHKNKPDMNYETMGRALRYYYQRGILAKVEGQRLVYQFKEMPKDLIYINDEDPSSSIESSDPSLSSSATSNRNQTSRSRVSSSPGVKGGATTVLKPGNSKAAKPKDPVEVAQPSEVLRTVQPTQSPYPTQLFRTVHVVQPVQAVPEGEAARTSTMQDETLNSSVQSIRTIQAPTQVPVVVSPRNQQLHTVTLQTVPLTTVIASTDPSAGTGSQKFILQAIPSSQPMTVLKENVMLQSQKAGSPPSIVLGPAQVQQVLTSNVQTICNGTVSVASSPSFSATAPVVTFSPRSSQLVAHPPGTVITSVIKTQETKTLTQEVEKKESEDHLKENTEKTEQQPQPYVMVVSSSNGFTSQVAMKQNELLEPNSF
Summary of the method: as §1

[6] = molecular target: T5, EHF (Homo sapiens, UniProt Q9NZC4 1-300)
T5 sequence: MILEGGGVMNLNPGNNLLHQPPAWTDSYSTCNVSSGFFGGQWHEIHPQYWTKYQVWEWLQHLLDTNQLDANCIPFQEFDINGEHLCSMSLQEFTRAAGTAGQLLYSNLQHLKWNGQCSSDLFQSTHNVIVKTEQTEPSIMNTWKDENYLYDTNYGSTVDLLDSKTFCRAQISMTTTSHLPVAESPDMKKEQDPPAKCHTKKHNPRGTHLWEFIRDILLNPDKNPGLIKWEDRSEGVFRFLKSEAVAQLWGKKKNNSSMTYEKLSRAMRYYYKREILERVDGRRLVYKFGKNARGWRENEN
Summary of the method: as §1

[7] = molecular target: SPI1 (Homo sapiens, UniProt P17947 1-270)
Summary of the method: as §1

[8] = molecular target: SPIB (Homo sapiens, UniProt Q01892 1-262)
Sequence of SPIB (Q01892 whole entry): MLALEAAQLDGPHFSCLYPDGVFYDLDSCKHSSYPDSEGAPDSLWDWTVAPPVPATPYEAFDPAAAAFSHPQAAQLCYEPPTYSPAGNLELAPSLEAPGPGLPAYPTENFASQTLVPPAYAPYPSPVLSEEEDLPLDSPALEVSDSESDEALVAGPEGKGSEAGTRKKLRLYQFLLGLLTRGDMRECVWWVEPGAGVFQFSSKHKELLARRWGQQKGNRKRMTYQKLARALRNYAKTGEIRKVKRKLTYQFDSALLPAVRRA
Summary of the method: as §1

[9] = molecular target: T6, ELK3 (Homo sapiens, UniProt P41970 1-407)
T6 sequence: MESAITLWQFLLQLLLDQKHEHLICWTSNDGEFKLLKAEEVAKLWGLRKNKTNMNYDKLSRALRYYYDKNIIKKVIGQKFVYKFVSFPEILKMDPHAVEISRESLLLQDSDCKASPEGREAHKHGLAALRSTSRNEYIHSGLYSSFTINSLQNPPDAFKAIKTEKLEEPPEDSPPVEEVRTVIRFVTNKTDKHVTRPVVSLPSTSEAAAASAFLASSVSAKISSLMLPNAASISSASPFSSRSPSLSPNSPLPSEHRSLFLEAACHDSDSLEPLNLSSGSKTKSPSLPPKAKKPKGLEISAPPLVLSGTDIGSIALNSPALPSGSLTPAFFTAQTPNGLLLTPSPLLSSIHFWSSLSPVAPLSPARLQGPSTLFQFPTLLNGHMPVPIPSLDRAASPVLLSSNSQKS
Summary of the method: as §1

## CTGCAA
[1]
  binding signal: 1.29 fold enrichment (6-mer frequency, TF over GST control)
[2]
  binding signal: 1.3 fold enrichment (6-mer frequency, TF over GST control)
[3]
  binding signal: 1.2 fold enrichment (6-mer frequency, TF over GST control)
[4]
  binding signal: 1.23 fold enrichment (6-mer frequency, TF over GST control)
[5]
  binding signal: 1.36 fold enrichment (6-mer frequency, TF over GST control)
[6]
  binding signal: 1.2 fold enrichment (6-mer frequency, TF over GST control)
[7]
  binding signal: 1.31 fold enrichment (6-mer frequency, TF over GST control)
[8]
  binding signal: 1.27 fold enrichment (6-mer frequency, TF over GST control)
[9]
  binding signal: 1.33 fold enrichment (6-mer frequency, TF over GST control)
